# Measured values: PMC8384837, “Expanding the binding specificity for RNA recognition by a PUF domain”
# Biological target: PUM1 PUF domain R4-GPC (Homo sapiens, UniProt Q14671 828-1176, N971G;H972P;Q975C)
# Test: yeast three-hybrid, YBZ-1, SC-Leu-His + 0.5 mM 3-AT, 4 days
# Conditions: tags: N-Gal4 AD-HA kept; label: inside an RPR1-promoter hybrid RNA with tandem MS2 sites; ssRNA
# Procedure, shortened: (§1)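 Repeat regions from input (SC-Leu) and selection (SC-Leu-His + 0.5 mM 3-AT) plates were PCR-amplified and Illumina-sequenced after four days of growth. The cells were strain YBZ-1 with a LexA–MS2 coat fusion and a HIS3 reporter, co-expressing Pumilio-1 PUF domain libraries and matching RNA elements from a centromeric plasmid. The interaction score is the log change in variant frequency from input to selection, taken in log2 with a pseudocount of 1 for absent variants.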
row,Sequence,binding signal
1,GGCUAGAACUAGUGGAUCCCCCGGCGCCCGGCGGCUCGAGCCCGGGUAAGUGUAUAUAGUCUGCAUGCCGCCGGGCGCCAUGCCUGCAGGUCGACUCUAGAAAACAUG,2.93 log2 enrichment (interaction score)
2,GGCUAGAACUAGUGGAUCCCCCGGCGCCCGGCGGCUCGAGCCCGGGUAAGUGUACAUAGUCUGCAUGCCGCCGGGCGCCAUGCCUGCAGGUCGACUCUAGAAAACAUG,1.58 log2 enrichment (interaction score)
3,GGCUAGAACUAGUGGAUCCCCCGGCGCCCGGCGGCUCGAGCCCGGGUAAGUGUAAAUAGUCUGCAUGCCGCCGGGCGCCAUGCCUGCAGGUCGACUCUAGAAAACAUG,4.57 log2 enrichment (interaction score)

# Biological target: PUM1 PUF domain R3-FWS (Homo sapiens, UniProt Q14671 828-1176, C935F;R936W;Q939S)
# Test: as above
# Conditions: tags: N-Gal4 AD-HA kept; label: inside an RPR1-promoter hybrid RNA with tandem MS2 sites; ssRNA
# Procedure, shortened: as §1
row,Sequence,binding signal
1,GGCUAGAACUAGUGGAUCCCCCGGCGCCCGGCGGCUCGAGCCCGGGUAAGUGUAAGUAGUCUGCAUGCCGCCGGGCGCCAUGCCUGCAGGUCGACUCUAGAAAACAUG,7.37 log2 enrichment (interaction score)
2,GGCUAGAACUAGUGGAUCCCCCGGCGCCCGGCGGCUCGAGCCCGGGUAAGUGUAAUUAGUCUGCAUGCCGCCGGGCGCCAUGCCUGCAGGUCGACUCUAGAAAACAUG,2.99 log2 enrichment (interaction score)
3,GGCUAGAACUAGUGGAUCCCCCGGCGCCCGGCGGCUCGAGCCCGGGUAAGUGUAAAUAGUCUGCAUGCCGCCGGGCGCCAUGCCUGCAGGUCGACUCUAGAAAACAUG,3.07 log2 enrichment (interaction score)

# Biological target: PUM1 PUF domain R3-CRT (Homo sapiens, UniProt Q14671 828-1176, Q939T)
# Test: as above
# Conditions: tags: N-Gal4 AD-HA kept; label: inside an RPR1-promoter hybrid RNA with tandem MS2 sites; ssRNA
# Procedure, shortened: as §1
# PUM1 PUF domain R3-CRT, sequence (Q14671 828-1176 Q939T): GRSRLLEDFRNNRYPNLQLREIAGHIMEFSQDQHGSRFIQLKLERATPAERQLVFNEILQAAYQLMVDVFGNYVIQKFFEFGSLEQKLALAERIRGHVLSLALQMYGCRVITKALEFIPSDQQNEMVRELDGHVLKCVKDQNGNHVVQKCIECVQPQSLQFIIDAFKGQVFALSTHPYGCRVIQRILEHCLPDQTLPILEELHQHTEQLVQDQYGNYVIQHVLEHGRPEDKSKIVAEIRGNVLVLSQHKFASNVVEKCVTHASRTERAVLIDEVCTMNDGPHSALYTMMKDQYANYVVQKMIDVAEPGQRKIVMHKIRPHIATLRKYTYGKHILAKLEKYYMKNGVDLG
row,Sequence,binding signal
1,GGCUAGAACUAGUGGAUCCCCCGGCGCCCGGCGGCUCGAGCCCGGGUAAGUGUAAGUAGUCUGCAUGCCGCCGGGCGCCAUGCCUGCAGGUCGACUCUAGAAAACAUG,1.54 log2 enrichment (interaction score)
2,GGCUAGAACUAGUGGAUCCCCCGGCGCCCGGCGGCUCGAGCCCGGGUAAGUGUAAUUAGUCUGCAUGCCGCCGGGCGCCAUGCCUGCAGGUCGACUCUAGAAAACAUG,1.12 log2 enrichment (interaction score)
3,GGCUAGAACUAGUGGAUCCCCCGGCGCCCGGCGGCUCGAGCCCGGGUAAGUGUAAAUAGUCUGCAUGCCGCCGGGCGCCAUGCCUGCAGGUCGACUCUAGAAAACAUG,3.85 log2 enrichment (interaction score)

# Biological target: PUM1 PUF domain R3-GRD (Homo sapiens, UniProt Q14671 828-1176, C935G;Q939D)
# Test: as above
# Conditions: tags: N-Gal4 AD-HA kept; label: inside an RPR1-promoter hybrid RNA with tandem MS2 sites; ssRNA
# Procedure, shortened: as §1
# PUM1 PUF domain R3-GRD, sequence (Q14671 828-1176 C935G/Q939D): as the sequence (Q14671 828-1176 Q939T) above, with C108G, T112D counted along it
row,Sequence,binding signal
1,GGCUAGAACUAGUGGAUCCCCCGGCGCCCGGCGGCUCGAGCCCGGGUAAGUGUAAGUAGUCUGCAUGCCGCCGGGCGCCAUGCCUGCAGGUCGACUCUAGAAAACAUG,6.36 log2 enrichment (interaction score)
2,GGCUAGAACUAGUGGAUCCCCCGGCGCCCGGCGGCUCGAGCCCGGGUAAGUGUAAUUAGUCUGCAUGCCGCCGGGCGCCAUGCCUGCAGGUCGACUCUAGAAAACAUG,2.16 log2 enrichment (interaction score)
3,GGCUAGAACUAGUGGAUCCCCCGGCGCCCGGCGGCUCGAGCCCGGGUAAGUGUAAAUAGUCUGCAUGCCGCCGGGCGCCAUGCCUGCAGGUCGACUCUAGAAAACAUG,4.82 log2 enrichment (interaction score)
